The target in experiment [1] is ALK tyrosine kinase receptor (Homo sapiens) (UniProt Q9UM73). The settings on record: at 10 µM.
Experiment [2] deals with T1, Activin receptor type-1B (Homo sapiens) (UniProt P36896).
T1 sequence (whole entry): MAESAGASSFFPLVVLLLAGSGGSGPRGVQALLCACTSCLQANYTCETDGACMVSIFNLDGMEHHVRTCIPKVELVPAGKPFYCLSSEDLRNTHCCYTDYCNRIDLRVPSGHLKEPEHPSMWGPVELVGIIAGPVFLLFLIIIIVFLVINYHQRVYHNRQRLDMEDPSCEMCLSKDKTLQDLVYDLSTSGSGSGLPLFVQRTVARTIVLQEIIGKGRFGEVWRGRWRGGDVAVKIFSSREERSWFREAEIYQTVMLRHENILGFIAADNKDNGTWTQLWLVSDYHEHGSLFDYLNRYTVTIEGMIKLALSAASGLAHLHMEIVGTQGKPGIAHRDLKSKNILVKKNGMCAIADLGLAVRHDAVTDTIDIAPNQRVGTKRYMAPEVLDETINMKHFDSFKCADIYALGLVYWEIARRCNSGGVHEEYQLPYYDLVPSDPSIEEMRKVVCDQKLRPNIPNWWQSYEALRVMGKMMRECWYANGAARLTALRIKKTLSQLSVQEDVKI
The settings on record: at 1 µM.

Experiment [3] addresses T1, Activin receptor type-1B (Homo sapiens). The settings on record: at 10 µM.
Experiment [4] concerns the target T2, AMP-activated protein kinase (AMPK) alpha-1/beta-1/gamma-1 (Homo sapiens) (UniProt P54619+Q9Y478+Q13131). The settings on record: at 1 µM.
Experiment [5] deals with T2, AMP-activated protein kinase (AMPK) alpha-1/beta-1/gamma-1 (Homo sapiens). The following applies: at 10 µM.
Experiment [6] concerns the target T3, AMP-activated protein kinase, AMPK (Homo sapiens) (UniProt P54646+O43741+P54619+Q9UGJ0+Q9Y478+Q13131+Q9UGI9). The following applies: at 1 µM.
Experiment [7] deals with T3, AMP-activated protein kinase, AMPK (Homo sapiens). The settings on record: at 10 µM.
Experiment [8] addresses T4, NUAK family SNF1-like kinase 1 (Homo sapiens) (UniProt O60285).
T4 sequence (whole entry): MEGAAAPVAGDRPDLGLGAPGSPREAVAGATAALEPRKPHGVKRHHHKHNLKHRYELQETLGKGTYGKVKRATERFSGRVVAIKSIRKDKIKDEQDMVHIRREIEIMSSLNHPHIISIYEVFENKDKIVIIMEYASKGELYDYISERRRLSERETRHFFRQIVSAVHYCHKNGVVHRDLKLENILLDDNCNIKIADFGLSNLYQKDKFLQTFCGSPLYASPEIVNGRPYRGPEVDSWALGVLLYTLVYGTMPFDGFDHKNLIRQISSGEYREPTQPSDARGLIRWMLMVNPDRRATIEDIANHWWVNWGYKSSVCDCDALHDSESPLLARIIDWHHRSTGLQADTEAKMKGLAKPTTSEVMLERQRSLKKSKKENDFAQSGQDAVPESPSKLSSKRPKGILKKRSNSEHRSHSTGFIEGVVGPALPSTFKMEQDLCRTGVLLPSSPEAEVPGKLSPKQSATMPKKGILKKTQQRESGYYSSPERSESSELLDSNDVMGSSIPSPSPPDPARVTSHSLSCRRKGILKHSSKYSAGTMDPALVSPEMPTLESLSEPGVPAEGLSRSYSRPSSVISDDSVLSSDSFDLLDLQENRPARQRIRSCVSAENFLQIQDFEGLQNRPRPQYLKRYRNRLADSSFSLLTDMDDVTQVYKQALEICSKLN
The following applies: at 1 µM.

Experiment [9] has as its target T4, NUAK family SNF1-like kinase 1 (Homo sapiens). The following applies: at 10 µM.
Experiment [10] concerns the target T5, Mitogen-activated protein kinase kinase kinase 5 (Homo sapiens) (UniProt Q99683).
T5 sequence (whole entry): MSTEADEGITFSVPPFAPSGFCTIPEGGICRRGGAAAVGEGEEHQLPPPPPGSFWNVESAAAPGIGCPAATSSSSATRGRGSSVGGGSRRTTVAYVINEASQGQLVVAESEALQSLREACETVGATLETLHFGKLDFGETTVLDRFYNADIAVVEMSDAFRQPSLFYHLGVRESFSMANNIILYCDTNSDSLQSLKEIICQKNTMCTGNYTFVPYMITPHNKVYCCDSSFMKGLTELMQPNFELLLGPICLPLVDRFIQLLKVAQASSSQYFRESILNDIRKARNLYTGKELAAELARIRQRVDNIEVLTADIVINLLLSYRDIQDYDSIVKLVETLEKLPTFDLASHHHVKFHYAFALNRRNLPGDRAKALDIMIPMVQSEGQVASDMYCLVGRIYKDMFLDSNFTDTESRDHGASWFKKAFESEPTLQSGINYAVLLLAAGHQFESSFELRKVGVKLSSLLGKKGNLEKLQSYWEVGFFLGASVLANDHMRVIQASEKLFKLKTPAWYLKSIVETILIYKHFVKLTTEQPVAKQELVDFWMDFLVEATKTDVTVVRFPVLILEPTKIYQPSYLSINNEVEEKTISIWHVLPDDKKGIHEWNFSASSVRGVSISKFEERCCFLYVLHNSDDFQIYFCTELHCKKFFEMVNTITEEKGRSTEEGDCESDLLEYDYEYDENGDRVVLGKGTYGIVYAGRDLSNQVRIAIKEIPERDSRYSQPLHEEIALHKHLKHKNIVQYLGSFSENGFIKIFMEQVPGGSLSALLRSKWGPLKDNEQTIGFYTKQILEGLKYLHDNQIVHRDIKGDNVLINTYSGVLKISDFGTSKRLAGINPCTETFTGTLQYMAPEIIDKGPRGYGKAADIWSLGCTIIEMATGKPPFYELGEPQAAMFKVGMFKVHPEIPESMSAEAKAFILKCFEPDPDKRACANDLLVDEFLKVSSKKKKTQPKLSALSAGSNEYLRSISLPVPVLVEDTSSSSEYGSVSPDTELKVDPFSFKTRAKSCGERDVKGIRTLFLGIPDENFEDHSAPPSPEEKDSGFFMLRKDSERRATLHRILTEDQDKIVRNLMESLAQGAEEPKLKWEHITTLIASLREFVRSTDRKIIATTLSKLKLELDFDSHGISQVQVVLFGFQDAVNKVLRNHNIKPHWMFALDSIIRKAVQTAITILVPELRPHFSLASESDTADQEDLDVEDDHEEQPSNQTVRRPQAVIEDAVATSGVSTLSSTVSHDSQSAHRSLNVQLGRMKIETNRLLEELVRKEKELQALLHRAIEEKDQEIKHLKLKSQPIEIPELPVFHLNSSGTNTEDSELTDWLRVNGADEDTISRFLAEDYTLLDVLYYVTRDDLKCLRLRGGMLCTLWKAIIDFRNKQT
The following applies: at 1 µM.

Experiment [11] deals with Platelet-derived growth factor receptor alpha (Homo sapiens) (UniProt P16234). The following applies: at 1 µM.
Experiment [12] shares this target. The settings on record: at 10 µM.
The target of experiment [13] is Platelet-derived growth factor receptor beta (Homo sapiens) (UniProt P09619). The settings on record: at 1 µM.
For experiment [14] the target is unchanged. The settings on record: at 10 µM.
The target of experiment [15] is T6, 3-phosphoinositide-dependent protein kinase 1 (Homo sapiens) (UniProt O15530).
T6 sequence (whole entry): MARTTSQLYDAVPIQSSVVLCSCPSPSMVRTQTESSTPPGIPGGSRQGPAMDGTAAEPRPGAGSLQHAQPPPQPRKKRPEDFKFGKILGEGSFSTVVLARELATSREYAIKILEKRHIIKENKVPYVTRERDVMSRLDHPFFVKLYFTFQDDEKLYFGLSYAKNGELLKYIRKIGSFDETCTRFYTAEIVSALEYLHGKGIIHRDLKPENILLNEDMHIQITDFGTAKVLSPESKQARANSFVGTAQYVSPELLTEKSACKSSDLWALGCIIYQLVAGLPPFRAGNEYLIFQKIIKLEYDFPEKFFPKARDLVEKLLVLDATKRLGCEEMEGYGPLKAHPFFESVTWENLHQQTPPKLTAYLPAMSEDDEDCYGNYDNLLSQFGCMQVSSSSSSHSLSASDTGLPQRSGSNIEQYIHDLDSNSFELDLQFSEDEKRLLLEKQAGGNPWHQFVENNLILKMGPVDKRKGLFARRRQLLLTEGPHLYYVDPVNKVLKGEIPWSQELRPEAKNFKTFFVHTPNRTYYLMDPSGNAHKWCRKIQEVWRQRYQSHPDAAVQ
The settings on record: at 1 µM.

The target of experiment [16] is T6, 3-phosphoinositide-dependent protein kinase 1 (Homo sapiens). The following applies: at 10 µM.
Experiment [17] addresses cAMP-dependent protein kinase catalytic subunit alpha (Homo sapiens) (UniProt P17612). The settings on record: at 1 µM.
Experiment [18] shares this target. The following applies: at 10 µM.
In experiment [19] the target is RAC-gamma serine/threonine-protein kinase (Homo sapiens) (UniProt Q9Y243). The following applies: at 1 µM.
Experiment [20] has the same target. The settings on record: at 10 µM.

Platelet-derived growth factor receptor alpha (Homo sapiens), sequence (P16234 whole entry): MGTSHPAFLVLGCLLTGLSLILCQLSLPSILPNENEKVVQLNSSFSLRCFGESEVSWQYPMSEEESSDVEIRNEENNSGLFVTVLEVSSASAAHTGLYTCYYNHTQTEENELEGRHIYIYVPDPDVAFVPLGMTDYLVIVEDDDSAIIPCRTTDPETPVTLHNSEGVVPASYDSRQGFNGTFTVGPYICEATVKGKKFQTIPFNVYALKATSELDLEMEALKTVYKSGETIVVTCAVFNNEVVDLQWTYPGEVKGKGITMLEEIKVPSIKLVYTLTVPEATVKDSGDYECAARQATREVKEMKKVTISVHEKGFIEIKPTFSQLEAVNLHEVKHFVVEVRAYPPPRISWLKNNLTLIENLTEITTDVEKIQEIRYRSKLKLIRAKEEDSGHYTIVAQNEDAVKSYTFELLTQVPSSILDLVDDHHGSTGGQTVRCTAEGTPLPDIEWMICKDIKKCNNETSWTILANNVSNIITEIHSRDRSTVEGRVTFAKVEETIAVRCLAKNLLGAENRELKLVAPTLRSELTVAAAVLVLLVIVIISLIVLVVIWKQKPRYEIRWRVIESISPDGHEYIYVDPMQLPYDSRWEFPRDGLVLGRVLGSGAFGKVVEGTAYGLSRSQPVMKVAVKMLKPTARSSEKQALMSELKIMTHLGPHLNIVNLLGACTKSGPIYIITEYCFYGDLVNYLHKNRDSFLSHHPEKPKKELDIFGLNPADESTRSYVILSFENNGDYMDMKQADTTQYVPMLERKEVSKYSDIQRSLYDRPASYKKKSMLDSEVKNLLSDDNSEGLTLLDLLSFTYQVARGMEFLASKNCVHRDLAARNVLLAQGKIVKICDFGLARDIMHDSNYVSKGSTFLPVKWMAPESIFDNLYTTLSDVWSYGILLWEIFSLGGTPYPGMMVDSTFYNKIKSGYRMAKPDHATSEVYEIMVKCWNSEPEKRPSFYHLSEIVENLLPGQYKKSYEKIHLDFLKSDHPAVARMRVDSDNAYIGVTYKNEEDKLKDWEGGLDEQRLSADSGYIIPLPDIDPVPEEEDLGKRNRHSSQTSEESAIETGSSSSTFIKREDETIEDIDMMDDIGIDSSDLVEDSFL
T2 sequence (P54619 whole entry): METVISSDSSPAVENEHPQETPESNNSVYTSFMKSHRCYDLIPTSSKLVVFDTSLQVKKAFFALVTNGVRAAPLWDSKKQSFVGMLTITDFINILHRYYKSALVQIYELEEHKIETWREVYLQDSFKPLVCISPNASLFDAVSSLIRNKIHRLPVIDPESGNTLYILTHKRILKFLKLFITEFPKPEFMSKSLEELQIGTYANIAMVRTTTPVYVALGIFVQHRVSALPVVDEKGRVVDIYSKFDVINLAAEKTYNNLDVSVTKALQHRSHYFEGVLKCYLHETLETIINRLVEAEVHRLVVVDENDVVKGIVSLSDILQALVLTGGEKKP
T2 sequence (Q13131 whole entry partner): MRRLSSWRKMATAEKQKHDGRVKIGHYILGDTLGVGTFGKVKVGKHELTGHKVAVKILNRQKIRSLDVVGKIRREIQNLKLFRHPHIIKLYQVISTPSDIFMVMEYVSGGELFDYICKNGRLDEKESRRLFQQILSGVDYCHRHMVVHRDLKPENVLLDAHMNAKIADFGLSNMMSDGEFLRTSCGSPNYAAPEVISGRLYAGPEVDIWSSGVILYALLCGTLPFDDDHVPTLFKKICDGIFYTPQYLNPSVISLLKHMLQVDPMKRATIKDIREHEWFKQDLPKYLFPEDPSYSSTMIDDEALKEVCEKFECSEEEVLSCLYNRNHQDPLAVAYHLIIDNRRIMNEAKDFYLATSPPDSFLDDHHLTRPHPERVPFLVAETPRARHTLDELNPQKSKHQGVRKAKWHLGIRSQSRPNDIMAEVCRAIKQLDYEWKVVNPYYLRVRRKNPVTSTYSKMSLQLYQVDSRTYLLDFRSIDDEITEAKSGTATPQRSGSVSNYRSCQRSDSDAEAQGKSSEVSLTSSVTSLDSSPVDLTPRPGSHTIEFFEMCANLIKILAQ
T2 sequence (Q9Y478 2-270 partner limits assumed): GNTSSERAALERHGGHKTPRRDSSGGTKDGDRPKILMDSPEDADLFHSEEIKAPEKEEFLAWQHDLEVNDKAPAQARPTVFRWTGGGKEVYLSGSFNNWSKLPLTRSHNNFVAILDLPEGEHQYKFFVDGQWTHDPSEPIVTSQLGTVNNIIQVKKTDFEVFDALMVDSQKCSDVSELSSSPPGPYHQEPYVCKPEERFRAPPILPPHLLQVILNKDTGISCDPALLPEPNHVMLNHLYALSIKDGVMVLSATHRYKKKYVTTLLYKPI
RAC-gamma serine/threonine-protein kinase (Homo sapiens), sequence (Q9Y243 whole entry): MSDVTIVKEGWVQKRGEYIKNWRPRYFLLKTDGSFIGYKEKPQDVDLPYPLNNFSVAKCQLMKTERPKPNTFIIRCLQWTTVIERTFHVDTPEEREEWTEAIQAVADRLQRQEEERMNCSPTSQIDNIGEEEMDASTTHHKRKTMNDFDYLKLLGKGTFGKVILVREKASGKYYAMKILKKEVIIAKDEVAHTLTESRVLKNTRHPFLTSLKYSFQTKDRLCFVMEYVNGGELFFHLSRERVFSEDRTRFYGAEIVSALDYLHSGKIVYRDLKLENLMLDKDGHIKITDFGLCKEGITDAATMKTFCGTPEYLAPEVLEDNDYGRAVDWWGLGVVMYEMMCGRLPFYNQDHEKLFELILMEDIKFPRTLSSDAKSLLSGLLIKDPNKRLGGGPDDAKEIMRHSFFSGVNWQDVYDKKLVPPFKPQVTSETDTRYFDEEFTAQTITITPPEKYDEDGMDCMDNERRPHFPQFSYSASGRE
ALK tyrosine kinase receptor (Homo sapiens), sequence (Q9UM73 19-1620 limits assumed): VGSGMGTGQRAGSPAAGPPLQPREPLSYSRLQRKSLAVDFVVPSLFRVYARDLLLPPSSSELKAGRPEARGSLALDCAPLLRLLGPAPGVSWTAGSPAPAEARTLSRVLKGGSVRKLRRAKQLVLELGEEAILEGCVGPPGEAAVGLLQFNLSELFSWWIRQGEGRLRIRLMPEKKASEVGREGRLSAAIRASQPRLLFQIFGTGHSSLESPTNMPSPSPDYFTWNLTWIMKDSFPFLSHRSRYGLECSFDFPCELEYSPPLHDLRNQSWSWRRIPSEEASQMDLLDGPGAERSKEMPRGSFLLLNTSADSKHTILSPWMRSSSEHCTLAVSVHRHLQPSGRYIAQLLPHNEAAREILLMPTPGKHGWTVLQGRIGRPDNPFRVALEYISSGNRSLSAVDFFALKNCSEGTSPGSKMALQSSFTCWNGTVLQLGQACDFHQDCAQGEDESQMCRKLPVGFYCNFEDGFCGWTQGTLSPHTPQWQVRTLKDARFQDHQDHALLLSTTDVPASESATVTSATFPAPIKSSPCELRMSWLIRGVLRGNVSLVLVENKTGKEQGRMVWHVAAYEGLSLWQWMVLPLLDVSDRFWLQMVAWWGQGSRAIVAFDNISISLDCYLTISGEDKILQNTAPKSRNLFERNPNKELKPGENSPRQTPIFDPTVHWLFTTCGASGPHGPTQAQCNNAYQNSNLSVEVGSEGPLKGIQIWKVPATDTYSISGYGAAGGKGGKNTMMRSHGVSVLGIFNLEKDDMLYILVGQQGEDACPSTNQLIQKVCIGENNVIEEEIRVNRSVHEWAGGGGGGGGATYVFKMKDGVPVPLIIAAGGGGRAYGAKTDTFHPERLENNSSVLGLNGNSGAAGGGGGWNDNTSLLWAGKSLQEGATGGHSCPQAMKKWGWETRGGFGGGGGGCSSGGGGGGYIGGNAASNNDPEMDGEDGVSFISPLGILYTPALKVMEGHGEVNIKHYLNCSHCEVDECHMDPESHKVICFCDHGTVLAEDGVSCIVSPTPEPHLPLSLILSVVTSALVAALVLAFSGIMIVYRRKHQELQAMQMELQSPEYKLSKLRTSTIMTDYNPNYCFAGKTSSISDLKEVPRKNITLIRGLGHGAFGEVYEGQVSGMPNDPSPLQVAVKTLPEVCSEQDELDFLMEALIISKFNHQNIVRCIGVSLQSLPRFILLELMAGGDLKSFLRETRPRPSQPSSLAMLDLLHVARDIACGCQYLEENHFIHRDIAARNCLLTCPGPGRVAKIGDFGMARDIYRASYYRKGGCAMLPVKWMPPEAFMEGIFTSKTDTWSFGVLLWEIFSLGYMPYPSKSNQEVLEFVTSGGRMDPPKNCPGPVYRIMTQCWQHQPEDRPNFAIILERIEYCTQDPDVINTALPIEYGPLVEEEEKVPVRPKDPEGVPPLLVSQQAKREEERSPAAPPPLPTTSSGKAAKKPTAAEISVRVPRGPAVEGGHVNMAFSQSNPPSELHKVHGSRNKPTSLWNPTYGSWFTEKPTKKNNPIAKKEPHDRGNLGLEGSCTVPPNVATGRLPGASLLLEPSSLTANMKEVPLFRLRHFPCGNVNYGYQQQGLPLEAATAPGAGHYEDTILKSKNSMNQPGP

For `Nc1ccc2ncnc(NCCc3ccc(Oc4ccccc4)cc3)c2c1`, the residual activity in experiment [1] is 67%; in experiment [2], 102%; in experiment [3], 103%; in experiment [4] it was 51%; in [5] it was 28%; in experiment [6], 65%. Also, the residual activity in [7] was 42%; in experiment [8], 108%; in [9], 23%; in experiment [10], 87%; in [11] it was 87%; in experiment [12] it was 43%. In addition, the residual activity in experiment [13] stood at 97%; in experiment [14] it was 95%; in experiment [15], 104%; in [16], 109%; in [17], 103%; in experiment [18], 124%. Further, the residual activity in experiment [19] stood at 99%; in experiment [20], 76%.

In the case of `Cc1cc(Nc2nc(-c3ccccc3)nc3ccccc23)n[nH]1`, the residual activity in experiment [1] is 15%; in experiment [2], 96%; in [3], 76%; in [4] it was 15%; in experiment [5] it was 3%; in experiment [6], 5%. Besides, the residual activity in experiment [7] is 3%; in [8] it was 3%; in [9] it was -1%; in [10], 94%; in experiment [12], 26%; in experiment [13] it was 79%. Besides, the residual activity was determined as 28% in experiment [14]; 94% in experiment [15]; 39% in experiment [16]; 70% in experiment [18]; 46% in [20].

With `O=C(O)c1ccc2c3c1cccc3c(=O)n1c3ccccc3nc21`, the residual activity in [1] was 49%; in experiment [2], 110%; in experiment [3], 108%; in [4], 34%; in experiment [5], 6%; in experiment [6], 37%. Moreover, the residual activity in [7] came to 13%; in experiment [8], 73%; in experiment [9], 28%; in experiment [10] it was 90%; in experiment [11] it was 113%; in [12], 114%. Besides, the residual activity in experiment [14] came out at 108%; in experiment [15] it was 108%; in experiment [16], 82%; in experiment [17], 73%; in experiment [18] it was 89%; in [19] it was 102%. Besides, the residual activity in [20] is 82%.

Regarding `CO[C@H]1C[C@@H]2CC[C@@H](C)[C@@](O)(O2)C(=O)C(=O)N2CCCC[C@H]2C(=O)O[C@H]([C@H](C)C[C@@H]2CC[C@@H](O)[C@H](OC)C2)CC(=O)[C@H](C)/C=C(\C)[C@@H](O)[C@@H](OC)C(=O)[C@H](C)C[C@H](C)/C=C/C=C/C=C/1C`, the residual activity stood at 32% in [1]; 115% in experiment [2]; 110% in [3]; 79% in experiment [4]; 93% in [6]; 107% in experiment [7]. Besides, the residual activity turned out to be 99% in experiment [8]; 96% in experiment [9]; 85% in [10]; 111% in [11]; 102% in experiment [12]; 116% in experiment [13]. For the same compound, the residual activity in [14] amounted to 114%; in [15], 117%; in experiment [16], 126%; in [17], 112%; in experiment [18], 141%; in experiment [19], 103%. In [20], the residual activity was 98%.

Consider `O=C1NC(=O)c2cc(Nc3ccc(F)cc3)c(Nc3ccc(F)cc3)cc21`, for which the residual activity in experiment [1] was determined as 42%; in experiment [2] it was 129%; in experiment [3], 88%; in experiment [4] it was 93%; in [5] it was 73%; in experiment [6], 92%. In addition, the residual activity in experiment [7] came to 66%; in experiment [8], 101%; in [9], 75%; in experiment [10], 110%; in experiment [11], 115%; in [12], 107%. Also, the residual activity in experiment [13] is 109%; in experiment [14] it was 95%; in experiment [15], 106%; in experiment [16], 110%; in experiment [17] it was 100%; in [18] it was 82%. Besides, the residual activity turned out to be 98% in [19] and 65% in experiment [20].

For the compound `COc1cc2ncnc(Nc3ccc(NC(=O)c4ccccc4)cc3)c2cc1OC`, the residual activity turned out to be 57% in [1]; 105% in experiment [3]; 90% in [5]; 88% in [7]; 86% in experiment [9]; 103% in experiment [10]. For the same compound, the residual activity in experiment [12] worked out at 81%; in experiment [14], 102%; in experiment [16] it was 106%; in experiment [17], 71%; in [18] it was 85%; in experiment [20], 102%.

On to `O=c1cc(-c2cccc3c2Sc2ccccc2S3)oc(N2CCOCC2)c1`, for which the residual activity is 84% in experiment [1]; 88% in experiment [2]; 97% in experiment [3]; 108% in experiment [4]; 90% in experiment [5]; 102% in experiment [6]. Further, the residual activity in experiment [7] is 95%; in experiment [8], 102%; in experiment [9] it was 83%; in experiment [10], 102%; in [11], 106%; in [13], 111%. Also, the residual activity in experiment [14] turned out to be 92%; in experiment [15], 99%; in [16] it was 107%; in experiment [17], 102%; in [18], 104%; in experiment [19], 106%. For the same compound, the residual activity in experiment [20] is 84%.

For the origin of these results see ChEMBL document CHEMBL2218924, “A broad activity screen in support of a chemogenomic map for kinase signalling research and drug discovery” (Biochem J, 2013).
